About 83,000 compounds went through this panel and 20% of them were active in at least one assay; those are over-represented in the sample as a whole.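 Results are percent growth after 48 hours of single-concentration exposure. 100 means growth as in untreated cells, lower positive values show inhibition; negative values down to -100 show cell death.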 A number with no mark means an inactive call. Active and inactive are the calls of the source. How the source made its calls: active means growth percent below 10; inactive means the rest.
Assays:
Experiment in all cases: NCI-60 one-dose screen, 48 h (100 = growth as untreated, 0 = no growth, -100 = all killed)
Conditions in all cases: 10 µM unless noted
NCI-H23 lung = test system: NCI-H23 lung
NCI-H226 lung = test system: NCI-H226 lung
NCI-H322M lung = test system: NCI-H322M lung
HOP-62 NSCLC = test system: HOP-62 NSCLC
NCI-H460 lung = test system: NCI-H460 lung
HOP-92 NSCLC = test system: HOP-92 NSCLC
NCI-H522 lung = test system: NCI-H522 lung
A549/ATCC NSCLC = test system: A549/ATCC NSCLC
786-0 renal = test system: 786-0 renal
COLO 205 colon = test system: COLO 205 colon
DU-145 prostate = test system: DU-145 prostate
K-562 leukemia = test system: K-562 leukemia
MALME-3M melanoma = test system: MALME-3M melanoma
MDA-MB-231 breast = test system: MDA-MB-231 breast
RXF 393 renal = test system: RXF 393 renal
SF-268 CNS = test system: SF-268 CNS
SF-295 CNS = test system: SF-295 CNS
SF-539 CNS = test system: SF-539 CNS
UACC-257 melanoma = test system: UACC-257 melanoma
M14 melanoma = test system: M14 melanoma

| SMILES | growth (NCI-H23 lung) | growth (NCI-H226 lung) | growth (NCI-H322M lung) | growth (HOP-62 NSCLC) | growth (NCI-H460 lung) | growth (HOP-92 NSCLC) | growth (NCI-H522 lung) | growth (A549/ATCC NSCLC) | growth (786-0 renal) | growth (COLO 205 colon) | growth (DU-145 prostate) | growth (K-562 leukemia) | growth (MALME-3M melanoma) | growth (MDA-MB-231 breast) | growth (RXF 393 renal) | growth (SF-268 CNS) | growth (SF-295 CNS) | growth (SF-539 CNS) | growth (UACC-257 melanoma) | growth (M14 melanoma) |
| --- | --- | --- | --- | --- | --- | --- | --- | --- | --- | --- | --- | --- | --- | --- | --- | --- | --- | --- | --- | --- |
| CNC(=O)c1cc(Oc2ccc(NC(=O)Nc3cc(C(C)(C)C)nn3-c3ccc4ncccc4c3)c(F)c2)ccn1 | -49.5% (active) | -15.9% (active) | -17.8% (active) | -41.4% (active) | -40.8% (active) | -10.8% (active) | -47.7% (active) | -16.1% (active) | -16.7% (active) | -78.1% (active) | -22.1% (active) | -7.14% (active) | -59.5% (active) | -9.49% (active) | -71% (active) | -19.8% (active) | -13.1% (active) | -66.4% (active) | -24.3% (active) | -71.4% (active) |
| CC[C@H](CO)Nc1nc(NCc2ccccc2)c2ncn(C(C)C)c2n1 | 63.5% | 76% | 61.3% | 48.2% | 47.8% | 65.4% | 48.8% | 56% | 57.6% | 47.1% | 53.9% | 58.5% | 87.4% | 75.6% | -22.3% (active) | 70.9% | 59.8% | 57.2% | 91.6% | 71.8% |
| CNC(=O)c1cc(COc2nnc(Nc3ccc(Cl)cc3)c3ccoc23)ccn1 | 62.2% | 21.3% | 45.4% | -75.2% (active) | 31.2% | -5.53% (active) | 10.4% | 35.3% | -27.1% (active) | 72.4% | 31.9% | 69.7% | 22.4% | 18.5% | 43.1% | 14.2% | 10.4% | -65.6% (active) | 33.3% | 78.9% |
| Cn1cnc2c(F)c(Nc3ccc(Br)cc3Cl)c(C(=O)NOCCO)cc21 | 25.7% | 55.3% | 11.2% | 28.6% | 60.2% | -0.548% (active) | 44.4% | 35.8% | 71.1% | -3.79% (active) | 69.6% | 47.2% | -16.2% (active) | 24.7% | 14.7% | 77.2% | 82.8% | 69% | -21.2% (active) | 6.05% (active) |
| C[C@@H]1COCCN1c1cc(C2([S@](C)(=N)=O)CC2)nc(-c2ccnc3[nH]ccc23)n1 | -1.16% (active) | 39.5% | 3.93% (active) | 8.86% (active) | 9.37% (active) | 23% | 30.9% | 8.97% (active) | 2.08% (active) | 42.3% | 17.5% | 10.8% | 43.1% | 48% | -28.4% (active) | 43.5% | 19% | 1.29% (active) | 52.8% | 10.6% |
| CC(=O)NCC(=O)N1[C@@H]2CC[C@H]1c1ccc(Nc3ncc(C(F)(F)F)c(NC4CCC4)n3)cc12 | 27.9% [2.5 µM] | 42.8% [2.5 µM] | 14.2% [2.5 µM] | 23% [2.5 µM] | 16.3% [2.5 µM] | -1.13% [2.5 µM] (active) | 46.1% [2.5 µM] | 34% [2.5 µM] | 42.4% [2.5 µM] | -22.6% [2.5 µM] (active) | 41.7% [2.5 µM] | 44.8% [2.5 µM] | 46.3% [2.5 µM] | 38.1% [2.5 µM] | -12.8% [2.5 µM] (active) | 38.6% [2.5 µM] | 60% [2.5 µM] | 11.2% [2.5 µM] | 59.8% [2.5 µM] | 26.9% [2.5 µM] |
| CNC(=O)c1ccc(Nc2ncc(C(F)(F)F)c(NCc3nccnc3N(C)S(C)(=O)=O)n2)cc1 | -16.8% (active) | 2.77% (active) | 1.99% (active) | -23.5% (active) | 0.647% (active) | -13.6% (active) | -25.2% (active) | -14.4% (active) | 8.71% (active) | -66.2% (active) | 7.63% (active) | 10.6% | -1.87% (active) | 3.13% (active) | -51.1% (active) | 2.86% (active) | 5.63% (active) | -42.7% (active) | -21.5% (active) | 8.04% (active) |
| CC(C)c1cc(CNc2nc(Nc3cc(C4CC4)[nH]n3)cc(N3CCN(C)CC3)n2)on1 | -25% (active) | -3.34% (active) | -20.1% (active) | -23.5% (active) | -47.6% (active) | -10.9% (active) | -34.7% (active) | 3.1% (active) | 10.3% | -69.6% (active) | -15.7% (active) | 5.67% (active) | -42.9% (active) | 6.11% (active) | -54.1% (active) | -3.51% (active) | 6.84% (active) | -61.8% (active) | -14.3% (active) | -37.5% (active) |
| O=C(Nc1ccc(Nc2ncnc3sc4c(c23)CCOC4)cc1)Nc1ccc(Cl)c(C(F)(F)F)c1 | 86% | 103% | 102% | 116% | 99.7% | 89% | 66.5% | 99.3% | 107% | 104% | 96.1% | 88.5% | 88.7% | 95.2% | 98.9% | 99.4% | 83.1% | 63.8% | 105% | 77.7% |
| C=CC(=O)Nc1cc2c(Nc3ccc(F)c(Cl)c3)ncnc2cc1C#CC(C)(C)N1CCN(C)CC1 | -88.9% (active) | -97.4% (active) | -86% (active) | -88.3% (active) | -77% (active) | -91.3% (active) | -73.7% (active) | -82% (active) | -96.3% (active) | -71.7% (active) | -98.9% (active) | -30.7% (active) | -85.3% (active) | -90.1% (active) | -98.6% (active) | -94.3% (active) | -97.4% (active) | -100% (active) | -86.2% (active) | -90% (active) |
| Nc1cc(C(F)(F)F)c(-c2cc(N3CCOCC3)nc(N3CCOCC3)n2)cn1 | -11.8% (active) | -10.6% (active) | -18.3% (active) | -40.8% (active) | -12.9% (active) | -42.2% (active) | -51.7% (active) | -44.8% (active) | -9.19% (active) | -61.3% (active) | 3.11% (active) | 0.801% (active) | -60.8% (active) | -1.72% (active) | -39.7% (active) | 6.65% (active) | -46.8% (active) | -57% (active) | -49.5% (active) | -62.1% (active) |
| COC(=O)[C@H](Cc1ccccc1)NC(=O)[C@@H](OC)[C@@H]1Cc2cc3cc(OC4CC(OC5CC(O)C(O)C(C)O5)C(O)C(C)O4)c(C)c(O)c3c(O)c2C(=O)[C@H]1OC1CC(OC2CC(OC3CC(C)(O)C(O)C(C)O3)C(O)C(C)O2)C(O)C(C)O1 (stereo not given in full) | -28.5% (active) | -33% (active) | 7.54% (active) | 4.37% (active) | 4.92% (active) | -17.5% (active) | -30.7% (active) | 6.81% (active) | 0.647% (active) | -36.7% (active) | 11.8% | 5.63% (active) | -54.8% (active) | -8.99% (active) | -75% (active) | -2% (active) | -9.46% (active) | -35.7% (active) | -16.2% (active) | -60.8% (active) |
| Cc1ccc(NC(=O)Nc2ccc(Nc3ncnc4sc5c(c34)CCOC5)cc2)cc1Cl | 99.9% | 94.9% | 103% | 74.6% | 108% | 91.6% | 60.9% | 85.8% | 110% | 102% | 114% | 108% | 98.2% | 88.5% | 95.5% | 103% | 96% | 84.4% | 88.8% | 99.1% |
| C/C(=C(/c1ccc(Cl)cc1)c1ccc(OCCN2CCCCCC2)cc1)c1ccccc1 | 74.9% | 95.8% | 93.2% | 90.3% | 76.3% | 82.6% | 72.9% | 67.8% | 82% | 15.9% | 83.5% | 22.7% | 81.7% | 86.9% | 81.4% | 93% | 86.4% | 72.4% | 92.2% | 81.4% |
| N#CCNC(=O)c1ccc(-c2ccnc(Nc3ccc(N4CCOCC4)cc3)n2)cc1 | 29.6% | -3.52% (active) | 39.2% | 4.27% (active) | 6.81% (active) | 46.9% | 4.57% (active) | 13.4% | 4.83% (active) | 2.5% (active) | 18.6% | 26.9% | 33.2% | 19.8% | -62.8% (active) | 22.1% | 49.5% | -9.39% (active) | 31.1% | 44% |

— PubChem BioAssay (NCI)
